# Measured values taken from PubChem BioAssay (Tox21).
# Records with an inconclusive call do not appear. Where a call stands in place of a potency, no number is given. Unmarked numbers belong to inactive results. Activity calls are given as the source filed them. Calls follow the shape of the full dose curve.
# Experiment: p53 small molecule agonists, cell-based qHTS assay: qHTS cell viability counter screen (AID 1963581); also: nearly all actives have a fitted effect of over 45% in size
# Details: p53RE-bla HCT-116 viability, ATP luminescence, 16 h; series mostly up to 66 µM
# Excerpt: National Center for Advancing Translational Sciences [NCATS]
# Division of Preclinical Innovation [DPI]
# U.S. Environmental Protection Agency [EPA]
# National Institutes of Environmental Health Sciences [NIEHS]
# National Toxicology Program [NTP]
# U.S. Food and Drug Administration [FDA]
# p53, a tumor suppressor protein, is activated following cellular insult, including DNA damage and other cellular stresses. The activation of p53 regulates cell fate by inducing DNA repair, cell cycle arrest, apoptosis, or cellular senescence. The activation of p53, therefore, is a good indicator of DNA damage and other cellular stresses. The CellSensor p53RE-bla HCT-116 cell line (Invitrogen) contains a stably integrated beta-lactamase reporter gene under control of the p53 response elements. The activation of the reporter gene under culture conditions can be detected by fluorescence intensity. This cell line was used to screen the Tox21 compound library in a 1536-well plate format and to identify agonists that activate the p53 signaling pathway. The cytotoxicity of the Tox21 compound library against the p53 RE-bla HCT-116 cell line was tested in parallel by measuring the intra cellular ATP content in the same wells.
# Tox21 Assay Protocol Summary:
# The p53RE-bla cells were dispensed at 4,000 cells/5 ul/well in 1536-well black wall/clear bottom plates using a Multidrop dispenser. After the assay plates were incubated at a 37 C/5% CO2 incubator for 5 hours, 23 nL of compounds dissolved in DMSO, positive controls or DMSO only was transferred to the assay plate by a pin tool. The plates were incubated at 37 C for 16 hours. After 1 uL of LiveBLAzerTM B/G FRET substrate was added using a Flying Reagent Dispenser, the plates were incubated at room temperature for 2 hours, and fluorescence intensity was measured by an Envision plate reader. For cell viability readout that measures cytotoxicity, 4 ul/well of CellTiter-Glo reagent was added into the assay plates using a Flying Reagent Dispenser. After 30 min incubation at room temperature, the luminescence intensity in the plates was measured using a ViewLux plate reader.
Compound,Potency,"activity change, negative = cytotoxicity"
C=C(C)C(=O)OCC,inactive,–
CN(C)CCCO[C@@H]1[C@H]2OC(C)(C)O[C@H]2O[C@@H]1C(O)CO (stereo not given in full),inactive,–
CCOC(=O)OC(C)OC(=O)[C@@H]1N2C(=O)[C@@H](NC(=O)[C@H](N)c3ccccc3)[C@H]2SC1(C)C (stereo not given in full),inactive,–
NCCCC(N)(C(=O)O)C(F)F (stereo not given),inactive,–
COc1cc(C(=O)OCCCN2CCCN(CCCOC(=O)c3cc(OC)c(OC)c(OC)c3)CC2)cc(OC)c1OC,inactive,–
CN1C(CSCC(F)(F)F)Nc2cc(Cl)c(S(N)(=O)=O)cc2S1(=O)=O (stereo not given),inactive,–
CC(=O)SCc1ccco1,inactive,–
C[C@]12CC[C@H]3C(=CCc4cc(O)ccc43)[C@@H]1CCC2=O,inactive,–
CN(C)CCOC(c1ccccc1)c1ccccc1,inactive,–
O=C(O)CCCCCCCCCC(=O)O,inactive,–
CCCCCCCCCCCCCCC,inactive,–
CCCCC(=O)O[C@]1(C(=O)CO)[C@@H](C)C[C@H]2[C@@H]3CCC4=CC(=O)C=C[C@]4(C)[C@@]3(F)[C@@H](O)C[C@@]21C,inactive,–
COC(=O)c1cc(Cl)cc(Cl)c1,inactive,–
CCCCc1oc2ccccc2c1C(=O)c1cc(I)c(OCCN(CC)CC)c(I)c1,inactive,–
CCC(=O)OCCOc1ccccc1,inactive,–
CCOCC(C)O (stereo not given),inactive,–
CC1(C)O[C@@H]2C[C@H]3[C@@H]4CCC5=CC(=O)CC[C@]5(C)[C@@]4(F)[C@@H](O)C[C@]3(C)[C@]2(C(=O)CCl)O1,inactive,–
CCN(CC)CC,inactive,–
Clc1ccc(C(Cn2ccnc2)OCc2ccc(Sc3ccccc3)cc2)c(Cl)c1 (stereo not given),inactive,–
CC(=O)NNC(C)=O,inactive,–

Compound,Potency,"activity change, negative = cytotoxicity"
CCSCC,inactive,–
CCCCCCOC(=O)CCCCCCCC(=O)OCCCCCC,inactive,–
COc1ccc2cc(CCC(C)=O)ccc2c1,inactive,–
CN(C)Cc1cc(C(C)(C)C)c(O)c(C(C)(C)C)c1,inactive,–
COC(C)(C)OC,inactive,–
O=C(/C=C/c1ccc([N+](=O)[O-])cc1)c1ccccc1,inactive,–
O=C1CCCCCCCCCCCC(=O)OCCO1,inactive,–
Cc1[nH]c(C)c(Cl)c(=O)c1Cl,–,15.4% [at 13.5 µM]
CCCC(=O)OC[C@@H](OC(=O)CCC)[C@@H](OC(=O)CCC)[C@H](Cn1c2nc(=O)[nH]c(=O)c-2nc2cc(C)c(C)cc21)OC(=O)CCC,inactive,–
Cc1ccc2ccc3cccc4ccc1c2c34,inactive,–
CN1C[C@H]2c3ccccc3Oc3ccc(Cl)cc3[C@@H]2C1,inactive,–
COc1ccc(-c2cc(=S)ss2)cc1,inactive,–
Cc1[nH]cnc1C[C@H]1CCc2c(C)c3ccccc3n2C1=O,inactive,–
CCC(CN)=C(c1ccccc1)c1ccccc1,inactive,–
C=CC(C)(CCC=C(C)C)OC(=O)/C=C/c1ccccc1 (stereo not given),inactive,–
CN(C)c1ccc(C=O)cc1,inactive,–
CN(C)c1ccc(N=NS(=O)(=O)O)cc1,inactive,–
COc1nc(N)nc2c1ncn2[C@@H]1O[C@H](CO)[C@@H](O)[C@@H]1O,inactive,–
CS(=O)(=O)c1ccc([C@@H](O)[C@@H](CF)NC(=O)C(Cl)Cl)cc1,inactive,–
CCCC(=O)O[C@]1(C(=O)COC(=O)CC)CC[C@H]2[C@@H]3CCC4=CC(=O)CC[C@]4(C)[C@H]3[C@@H](O)C[C@@]21C,–,-11% [at 13.5 µM]
